# In publication PMC7862700, “An all-to-all approach to the identification of sequence-specific readers for epigenetic DNA modifications on cytosine”:
# What was measured:
# Test in all cases: DAPPL (digital affinity profiling via proximity ligation, sequencing); 10 mM Tris-HCl pH 7.5, 50 mM NaCl, 1 mM DTT, 4% glycerol, room temperature, 30 min; GST-TFs on glutathione beads, 16-mer random dsDNA library, 0.1% formaldehyde crosslink after washing; high values mean tight binding
# [1] = target: T1, FLI1 (Homo sapiens, UniProt Q01543 1-452); details: protein: recombinant; tags: N-terminal GST; dsDNA, one strand shown
# T1 sequence: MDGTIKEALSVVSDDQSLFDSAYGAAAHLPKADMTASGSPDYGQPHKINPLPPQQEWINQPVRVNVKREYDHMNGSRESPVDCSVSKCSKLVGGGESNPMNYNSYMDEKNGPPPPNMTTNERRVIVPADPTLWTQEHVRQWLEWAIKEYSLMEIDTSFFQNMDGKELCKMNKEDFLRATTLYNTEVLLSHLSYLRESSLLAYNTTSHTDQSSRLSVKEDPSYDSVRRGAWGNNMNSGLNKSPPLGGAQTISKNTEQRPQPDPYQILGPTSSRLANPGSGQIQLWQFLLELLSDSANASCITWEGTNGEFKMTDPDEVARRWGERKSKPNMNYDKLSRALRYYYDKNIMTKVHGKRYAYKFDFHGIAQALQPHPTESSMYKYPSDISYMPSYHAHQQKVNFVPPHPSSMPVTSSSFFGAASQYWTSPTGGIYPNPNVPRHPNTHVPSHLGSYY
# In short: (§1)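 Sequencing on an Illumina NextSeq500 followed washing, crosslinking with 0.1% formaldehyde, proximity ligation (BsaI/T4 ligase, 1 h, 37 °C) and PCR amplification of pools that had been incubated for 30 min at room temperature with 200 nmole of a random double-stranded 16-mer DNA library in Tris/NaCl/DTT/glycerol buffer. Each pool held DNA-barcoded human transcription factors, expressed in yeast as GST fusions and captured on glutathione beads, plus a tag-only sample. Binding signal is a hexamer's read frequency for a factor divided by its frequency in the tag-only sample.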
# [2] = target: T2, ELK1 (Homo sapiens, UniProt P19419 1-428); details: protein: recombinant; tags: N-terminal GST; dsDNA, one strand shown
# T2 sequence: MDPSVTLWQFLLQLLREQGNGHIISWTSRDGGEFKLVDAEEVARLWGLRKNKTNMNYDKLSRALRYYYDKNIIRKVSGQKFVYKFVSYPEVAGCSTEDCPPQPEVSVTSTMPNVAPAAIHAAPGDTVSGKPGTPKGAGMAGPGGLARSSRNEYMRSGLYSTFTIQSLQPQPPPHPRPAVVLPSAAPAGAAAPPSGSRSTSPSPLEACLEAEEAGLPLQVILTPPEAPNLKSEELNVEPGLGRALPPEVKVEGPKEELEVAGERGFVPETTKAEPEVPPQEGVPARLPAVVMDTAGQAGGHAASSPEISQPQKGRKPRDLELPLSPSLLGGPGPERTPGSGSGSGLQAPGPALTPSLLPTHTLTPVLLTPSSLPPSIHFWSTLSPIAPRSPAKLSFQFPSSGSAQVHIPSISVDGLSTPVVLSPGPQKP
# In short: as §1
# [3] = target: T3, GABPA (Homo sapiens, UniProt Q06546 1-454); details: protein: recombinant; tags: N-terminal GST; dsDNA, one strand shown
# T3 sequence: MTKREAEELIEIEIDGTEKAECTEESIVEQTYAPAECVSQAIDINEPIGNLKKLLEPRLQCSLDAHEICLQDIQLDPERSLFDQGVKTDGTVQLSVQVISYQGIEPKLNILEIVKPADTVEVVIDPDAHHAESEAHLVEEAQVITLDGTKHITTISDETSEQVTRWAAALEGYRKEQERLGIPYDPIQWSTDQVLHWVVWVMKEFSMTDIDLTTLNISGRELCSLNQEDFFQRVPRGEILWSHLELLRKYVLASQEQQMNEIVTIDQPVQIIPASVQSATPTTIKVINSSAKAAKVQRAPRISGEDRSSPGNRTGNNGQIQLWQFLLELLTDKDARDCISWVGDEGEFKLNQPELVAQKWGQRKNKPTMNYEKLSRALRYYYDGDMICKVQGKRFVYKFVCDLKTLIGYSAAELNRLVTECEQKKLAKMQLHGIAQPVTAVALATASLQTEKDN
# In short: as §1
# [4] = target: T4, ERG (Homo sapiens, UniProt P11308 1-479); details: protein: recombinant; tags: N-terminal GST; dsDNA, one strand shown
# T4 sequence: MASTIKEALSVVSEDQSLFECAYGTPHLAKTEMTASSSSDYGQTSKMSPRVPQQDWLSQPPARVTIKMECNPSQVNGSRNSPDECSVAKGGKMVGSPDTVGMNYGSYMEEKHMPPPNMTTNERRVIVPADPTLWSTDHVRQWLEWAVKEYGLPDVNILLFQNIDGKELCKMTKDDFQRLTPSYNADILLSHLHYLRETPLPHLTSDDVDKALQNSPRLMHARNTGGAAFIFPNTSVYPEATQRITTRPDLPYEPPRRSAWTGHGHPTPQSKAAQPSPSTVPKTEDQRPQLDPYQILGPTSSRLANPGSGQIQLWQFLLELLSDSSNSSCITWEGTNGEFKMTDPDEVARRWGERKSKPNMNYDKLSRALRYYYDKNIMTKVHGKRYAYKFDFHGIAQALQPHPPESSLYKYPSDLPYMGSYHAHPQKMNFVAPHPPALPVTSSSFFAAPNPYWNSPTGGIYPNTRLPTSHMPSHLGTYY
# In short: as §1
# [5] = target: ELF1 (Homo sapiens, UniProt P32519 1-619); details: protein: recombinant; tags: N-terminal GST; dsDNA, one strand shown
# Sequence of ELF1 (P32519 whole entry): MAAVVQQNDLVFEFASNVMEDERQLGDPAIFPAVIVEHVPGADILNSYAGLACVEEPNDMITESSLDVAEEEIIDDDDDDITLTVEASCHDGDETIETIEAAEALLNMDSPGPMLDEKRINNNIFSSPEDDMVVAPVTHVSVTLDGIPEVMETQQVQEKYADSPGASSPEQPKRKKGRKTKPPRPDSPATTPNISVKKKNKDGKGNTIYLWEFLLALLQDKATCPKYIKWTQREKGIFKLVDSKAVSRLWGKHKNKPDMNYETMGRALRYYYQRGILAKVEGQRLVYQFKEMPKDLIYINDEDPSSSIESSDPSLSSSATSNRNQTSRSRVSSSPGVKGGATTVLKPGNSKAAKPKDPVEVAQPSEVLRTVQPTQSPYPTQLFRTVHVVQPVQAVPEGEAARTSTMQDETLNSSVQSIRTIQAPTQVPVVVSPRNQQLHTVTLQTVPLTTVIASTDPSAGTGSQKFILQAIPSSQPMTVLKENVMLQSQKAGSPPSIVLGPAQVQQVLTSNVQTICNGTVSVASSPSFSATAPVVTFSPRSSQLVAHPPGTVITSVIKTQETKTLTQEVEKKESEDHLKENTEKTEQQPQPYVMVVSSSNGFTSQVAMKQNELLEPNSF
# In short: as §1
# [6] = target: T5, EHF (Homo sapiens, UniProt Q9NZC4 1-300); details: protein: recombinant; tags: N-terminal GST; dsDNA, one strand shown
# T5 sequence: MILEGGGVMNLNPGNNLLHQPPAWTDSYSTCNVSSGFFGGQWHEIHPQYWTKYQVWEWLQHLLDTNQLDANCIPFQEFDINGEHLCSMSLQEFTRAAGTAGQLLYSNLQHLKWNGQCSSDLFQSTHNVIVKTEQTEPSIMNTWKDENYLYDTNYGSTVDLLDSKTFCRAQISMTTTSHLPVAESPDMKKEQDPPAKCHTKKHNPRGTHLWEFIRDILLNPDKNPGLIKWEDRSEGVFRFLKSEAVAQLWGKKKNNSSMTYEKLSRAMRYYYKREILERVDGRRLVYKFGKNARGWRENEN
# In short: as §1
# [7] = target: SPI1 (Homo sapiens, UniProt P17947 1-270); details: protein: recombinant; tags: N-terminal GST; dsDNA, one strand shown
# In short: as §1
# [8] = target: SPIB (Homo sapiens, UniProt Q01892 1-262); details: protein: recombinant; tags: N-terminal GST; dsDNA, one strand shown
# Sequence of SPIB (Q01892 whole entry): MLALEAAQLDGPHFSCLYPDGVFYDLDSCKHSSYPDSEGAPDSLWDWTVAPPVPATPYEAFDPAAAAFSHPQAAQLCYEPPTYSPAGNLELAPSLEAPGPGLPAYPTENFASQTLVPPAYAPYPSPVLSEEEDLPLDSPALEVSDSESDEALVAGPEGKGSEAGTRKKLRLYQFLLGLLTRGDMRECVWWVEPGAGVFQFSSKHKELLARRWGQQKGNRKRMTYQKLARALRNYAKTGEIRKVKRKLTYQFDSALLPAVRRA
# In short: as §1
# [9] = target: T6, ELK3 (Homo sapiens, UniProt P41970 1-407); details: protein: recombinant; tags: N-terminal GST; dsDNA, one strand shown
# T6 sequence: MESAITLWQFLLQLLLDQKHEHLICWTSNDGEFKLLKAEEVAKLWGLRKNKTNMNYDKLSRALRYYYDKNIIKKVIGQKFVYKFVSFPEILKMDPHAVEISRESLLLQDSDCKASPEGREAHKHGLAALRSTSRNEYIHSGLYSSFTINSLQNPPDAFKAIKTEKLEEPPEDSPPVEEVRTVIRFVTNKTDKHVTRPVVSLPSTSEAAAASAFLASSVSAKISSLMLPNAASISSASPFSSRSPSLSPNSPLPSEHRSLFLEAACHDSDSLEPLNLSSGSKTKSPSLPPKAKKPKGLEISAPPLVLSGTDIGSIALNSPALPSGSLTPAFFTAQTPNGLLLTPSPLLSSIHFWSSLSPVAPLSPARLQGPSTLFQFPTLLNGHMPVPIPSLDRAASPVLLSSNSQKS
# In short: as §1
# [10] = target: T7, FEV (Homo sapiens, UniProt Q99581 1-238); details: protein: recombinant; tags: N-terminal GST; dsDNA, one strand shown
# T7 sequence: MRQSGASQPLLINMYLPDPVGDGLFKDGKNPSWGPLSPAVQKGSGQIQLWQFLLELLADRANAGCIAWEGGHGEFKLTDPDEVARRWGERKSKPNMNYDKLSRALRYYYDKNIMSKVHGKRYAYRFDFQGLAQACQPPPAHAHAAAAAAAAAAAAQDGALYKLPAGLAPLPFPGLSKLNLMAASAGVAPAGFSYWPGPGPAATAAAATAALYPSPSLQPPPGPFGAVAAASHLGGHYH
# In short: as §1
# [11] = target: ETV5 (Homo sapiens, UniProt P41161 1-510); details: protein: recombinant; tags: N-terminal GST; dsDNA, one strand shown
# Sequence of ETV5 (P41161 whole entry): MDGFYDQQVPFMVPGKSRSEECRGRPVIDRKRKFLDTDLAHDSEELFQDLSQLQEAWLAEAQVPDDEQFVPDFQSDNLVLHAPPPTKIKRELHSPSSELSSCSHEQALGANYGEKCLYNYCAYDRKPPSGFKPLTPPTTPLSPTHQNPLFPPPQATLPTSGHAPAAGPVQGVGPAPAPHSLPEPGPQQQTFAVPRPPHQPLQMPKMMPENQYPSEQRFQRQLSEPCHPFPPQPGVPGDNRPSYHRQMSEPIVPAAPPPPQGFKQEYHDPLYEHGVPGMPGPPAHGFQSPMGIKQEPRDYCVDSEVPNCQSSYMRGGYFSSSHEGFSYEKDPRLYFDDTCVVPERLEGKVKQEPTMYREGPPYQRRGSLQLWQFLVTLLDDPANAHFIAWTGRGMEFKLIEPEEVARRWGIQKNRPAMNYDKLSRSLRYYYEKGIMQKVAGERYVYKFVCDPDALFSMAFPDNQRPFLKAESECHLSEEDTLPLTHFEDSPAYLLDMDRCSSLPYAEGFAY
# In short: as §1
# [12] = target: HSF1 (Homo sapiens, UniProt Q00613 1-529); details: protein: recombinant; tags: N-terminal GST; chain copies: 3; dsDNA, one strand shown
# Sequence of HSF1 (Q00613 whole entry): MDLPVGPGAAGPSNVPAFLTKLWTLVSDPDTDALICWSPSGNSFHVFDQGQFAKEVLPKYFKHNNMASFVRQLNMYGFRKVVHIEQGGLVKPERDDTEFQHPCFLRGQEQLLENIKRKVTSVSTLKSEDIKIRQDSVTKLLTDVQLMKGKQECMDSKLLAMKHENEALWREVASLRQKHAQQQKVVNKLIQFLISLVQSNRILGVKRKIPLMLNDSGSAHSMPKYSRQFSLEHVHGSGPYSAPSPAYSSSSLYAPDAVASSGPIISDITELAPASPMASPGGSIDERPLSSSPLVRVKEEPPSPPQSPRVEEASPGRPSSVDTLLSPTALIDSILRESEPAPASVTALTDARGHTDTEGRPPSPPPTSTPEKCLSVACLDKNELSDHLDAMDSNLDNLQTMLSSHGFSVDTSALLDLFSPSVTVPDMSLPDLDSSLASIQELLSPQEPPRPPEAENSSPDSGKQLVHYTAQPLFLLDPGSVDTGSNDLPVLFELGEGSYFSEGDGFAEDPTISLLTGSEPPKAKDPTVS
# In short: as §1
# [13] = target: T8, SPIC (Homo sapiens, UniProt Q8N5J4 1-248); details: protein: recombinant; tags: N-terminal GST; dsDNA, one strand shown
# T8 sequence: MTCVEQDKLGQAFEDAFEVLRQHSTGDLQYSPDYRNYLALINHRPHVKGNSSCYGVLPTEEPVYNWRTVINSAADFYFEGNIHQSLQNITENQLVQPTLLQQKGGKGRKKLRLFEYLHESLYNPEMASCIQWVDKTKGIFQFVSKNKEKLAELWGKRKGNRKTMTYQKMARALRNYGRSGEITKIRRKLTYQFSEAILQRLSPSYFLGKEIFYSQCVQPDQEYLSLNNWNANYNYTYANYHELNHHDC
# In short: as §1
# [14] = target: ELF4 (Homo sapiens, UniProt Q99607 1-663); details: protein: recombinant; tags: N-terminal GST; dsDNA, one strand shown
# Sequence of ELF4 (Q99607 whole entry): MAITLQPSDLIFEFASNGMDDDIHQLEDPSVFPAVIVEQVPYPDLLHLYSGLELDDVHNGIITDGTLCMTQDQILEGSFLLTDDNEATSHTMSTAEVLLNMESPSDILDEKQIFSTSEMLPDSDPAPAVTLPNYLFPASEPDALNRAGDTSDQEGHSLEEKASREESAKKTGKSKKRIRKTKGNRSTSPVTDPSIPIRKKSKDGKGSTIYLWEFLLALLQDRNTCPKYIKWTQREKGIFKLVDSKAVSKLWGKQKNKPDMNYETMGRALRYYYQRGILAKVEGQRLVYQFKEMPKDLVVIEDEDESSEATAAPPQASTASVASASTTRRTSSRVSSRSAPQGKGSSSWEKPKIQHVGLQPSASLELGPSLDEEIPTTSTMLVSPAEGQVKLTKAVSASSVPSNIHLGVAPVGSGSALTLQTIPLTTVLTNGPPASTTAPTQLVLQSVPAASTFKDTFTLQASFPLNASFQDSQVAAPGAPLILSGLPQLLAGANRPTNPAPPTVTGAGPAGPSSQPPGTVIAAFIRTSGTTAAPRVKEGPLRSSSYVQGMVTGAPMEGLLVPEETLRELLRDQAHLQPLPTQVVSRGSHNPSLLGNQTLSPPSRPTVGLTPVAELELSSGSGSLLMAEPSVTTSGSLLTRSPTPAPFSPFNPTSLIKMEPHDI
# In short: as §1
# [15] = target: T9, ELK4 (Homo sapiens, UniProt P28324-2 1-405); details: protein: recombinant; tags: N-terminal GST; dsDNA, one strand shown
# T9 sequence: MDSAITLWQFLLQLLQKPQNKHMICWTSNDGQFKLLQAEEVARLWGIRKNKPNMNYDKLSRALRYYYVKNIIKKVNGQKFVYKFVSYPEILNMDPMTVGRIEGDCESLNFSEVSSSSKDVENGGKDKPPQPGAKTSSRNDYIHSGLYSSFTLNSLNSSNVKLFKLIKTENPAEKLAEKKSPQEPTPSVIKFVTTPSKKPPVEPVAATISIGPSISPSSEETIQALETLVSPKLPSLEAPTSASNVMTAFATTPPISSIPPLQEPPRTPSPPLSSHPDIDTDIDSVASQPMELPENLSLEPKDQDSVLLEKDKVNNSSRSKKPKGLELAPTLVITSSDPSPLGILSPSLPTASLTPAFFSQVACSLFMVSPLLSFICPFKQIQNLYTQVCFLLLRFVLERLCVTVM
# In short: as §1
# [16] = target: T10, ETV2 (Homo sapiens, UniProt O00321 1-342); details: protein: recombinant; tags: N-terminal GST; dsDNA, one strand shown
# T10 sequence: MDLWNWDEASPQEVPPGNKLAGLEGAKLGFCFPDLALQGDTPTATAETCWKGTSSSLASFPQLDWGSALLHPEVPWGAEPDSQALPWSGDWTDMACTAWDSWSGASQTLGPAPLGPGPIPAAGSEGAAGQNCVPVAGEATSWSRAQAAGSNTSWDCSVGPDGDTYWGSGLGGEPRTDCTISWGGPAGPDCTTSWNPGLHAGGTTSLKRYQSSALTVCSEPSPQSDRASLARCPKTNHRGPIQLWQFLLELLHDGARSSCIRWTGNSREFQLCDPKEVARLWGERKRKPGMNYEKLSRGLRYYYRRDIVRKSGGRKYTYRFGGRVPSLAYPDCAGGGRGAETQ
# In short: as §1
# [17] = target: T11, ELF3 (Homo sapiens, UniProt P78545 1-371); details: protein: recombinant; tags: N-terminal GST; dsDNA, one strand shown
# T11 sequence: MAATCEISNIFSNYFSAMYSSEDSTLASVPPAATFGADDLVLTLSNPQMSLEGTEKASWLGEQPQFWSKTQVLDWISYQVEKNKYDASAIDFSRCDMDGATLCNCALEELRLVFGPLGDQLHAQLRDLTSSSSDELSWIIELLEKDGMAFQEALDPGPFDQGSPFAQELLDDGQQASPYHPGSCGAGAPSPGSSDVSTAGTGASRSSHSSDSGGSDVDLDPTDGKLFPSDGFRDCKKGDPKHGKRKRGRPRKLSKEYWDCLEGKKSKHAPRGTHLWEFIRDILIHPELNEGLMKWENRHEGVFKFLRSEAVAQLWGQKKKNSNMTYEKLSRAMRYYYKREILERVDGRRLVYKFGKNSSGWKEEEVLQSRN
# In short: as §1
# [18] = target: CRX (Homo sapiens, UniProt O43186 1-299); details: protein: recombinant; tags: N-terminal GST; dsDNA, one strand shown
# Sequence of CRX (O43186 whole entry): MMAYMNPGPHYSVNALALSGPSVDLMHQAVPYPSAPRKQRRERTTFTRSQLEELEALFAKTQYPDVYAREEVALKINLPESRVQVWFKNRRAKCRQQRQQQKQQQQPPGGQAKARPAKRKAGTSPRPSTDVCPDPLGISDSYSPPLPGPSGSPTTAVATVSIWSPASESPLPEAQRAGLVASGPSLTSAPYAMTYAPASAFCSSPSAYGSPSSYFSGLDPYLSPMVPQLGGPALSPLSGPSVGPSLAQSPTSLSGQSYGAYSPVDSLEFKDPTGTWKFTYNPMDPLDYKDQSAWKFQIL
# In short: as §1
# [19] = target: ETV1 (Homo sapiens, UniProt P50549 1-477); details: protein: recombinant; tags: N-terminal GST; dsDNA, one strand shown
# Sequence of ETV1 (P50549 whole entry): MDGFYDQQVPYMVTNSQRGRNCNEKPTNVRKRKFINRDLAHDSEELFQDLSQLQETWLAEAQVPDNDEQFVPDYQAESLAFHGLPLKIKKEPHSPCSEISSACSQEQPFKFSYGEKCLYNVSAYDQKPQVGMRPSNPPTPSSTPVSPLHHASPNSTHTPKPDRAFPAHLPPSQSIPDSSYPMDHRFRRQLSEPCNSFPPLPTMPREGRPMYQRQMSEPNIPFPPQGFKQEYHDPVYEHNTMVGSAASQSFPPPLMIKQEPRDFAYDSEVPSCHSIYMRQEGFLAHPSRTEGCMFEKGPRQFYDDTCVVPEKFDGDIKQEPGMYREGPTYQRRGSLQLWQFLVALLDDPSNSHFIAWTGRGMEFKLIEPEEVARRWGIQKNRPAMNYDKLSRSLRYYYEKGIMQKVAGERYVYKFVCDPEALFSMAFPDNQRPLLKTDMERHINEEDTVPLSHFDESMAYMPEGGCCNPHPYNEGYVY
# In short: as §1
sequence,measurement,setting,value
CAATAC,binding signal,[1],"1.25 fold enrichment (6-mer frequency, TF over GST control)"
same,binding signal,[2],"1.29 fold enrichment (6-mer frequency, TF over GST control)"
same,binding signal,[3],"1.23 fold enrichment (6-mer frequency, TF over GST control)"
same,binding signal,[4],"1.23 fold enrichment (6-mer frequency, TF over GST control)"
same,binding signal,[5],"1.24 fold enrichment (6-mer frequency, TF over GST control)"
same,binding signal,[6],"1.2 fold enrichment (6-mer frequency, TF over GST control)"
same,binding signal,[7],"1.25 fold enrichment (6-mer frequency, TF over GST control)"
same,binding signal,[8],"1.17 fold enrichment (6-mer frequency, TF over GST control)"
same,binding signal,[9],"1.28 fold enrichment (6-mer frequency, TF over GST control)"
same,binding signal,[10],"1.27 fold enrichment (6-mer frequency, TF over GST control)"
same,binding signal,[11],"1.26 fold enrichment (6-mer frequency, TF over GST control)"
same,binding signal,[12],"1.07 fold enrichment (6-mer frequency, TF over GST control)"
same,binding signal,[13],"1.16 fold enrichment (6-mer frequency, TF over GST control)"
same,binding signal,[14],"1.23 fold enrichment (6-mer frequency, TF over GST control)"
same,binding signal,[15],"1.39 fold enrichment (6-mer frequency, TF over GST control)"
same,binding signal,[16],"1.22 fold enrichment (6-mer frequency, TF over GST control)"
same,binding signal,[17],"1.29 fold enrichment (6-mer frequency, TF over GST control)"
same,binding signal,[18],"1.04 fold enrichment (6-mer frequency, TF over GST control)"
same,binding signal,[19],"1.3 fold enrichment (6-mer frequency, TF over GST control)"
